Experimental data from the supplement of paper PMC10127200.
Counter-ions that a name gives are not always drawn.

How the values were obtained:
Experiment in all cases: Euclidean distance of Cell Painting phenotypic profile (signed KS, 77 features) to DMSO centroid (dimensionless distance); 5 or 10 uM (library dependent); higher = stronger phenotypic change vs DMSO (phenoactivity)
Settings in all cases: 48 h
[1] = test system: 786-O
Procedure, shortened: (§1)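 Stained cells were imaged confocally at 20X with 9 fields per well, after 48 h of exposure to library compounds at 10 or 5 uM (set by library; 0.1% DMSO final). The cells were five cancer lines and a healthy fibroblast line. From the images, Harmony extracted 77 features, each expressed as a signed Kolmogorov-Smirnov statistic relative to same-plate vehicle wells. Phenoactivity is measured as Euclidean distance to the median vehicle profile, using plate-position-corrected, correlation-weighted profiles averaged across replicates at the top dose.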

[2] = test system: A549
Procedure, shortened: as §1

[3] = test system: DU145
Procedure, shortened: as §1

[4] = test system: FB
Procedure, shortened: as §1

[5] = test system: HEPG2
Procedure, shortened: as §1

[6] = test system: OVCAR4
Procedure, shortened: as §1

| SMILES | Euclidean distance [1] | Euclidean distance [2] | Euclidean distance [3] | Euclidean distance [4] | Euclidean distance [5] | Euclidean distance [6] |
| --- | --- | --- | --- | --- | --- | --- |
| O=C(O)c1ccc2c(c1)nc(Nc1cccc(Cl)c1)c1ccncc12 [CX-4945 (Silmitasertib)] | 1.47 | 1.44 | 2.54 | 1.55 | 1.4 | 1.25 |
| C[C@@H](O)[C@H]1C(=O)N2C(C(=O)O)=C(S[C@@H]3CN[C@H](C(=O)N(C)C)C3)[C@H](C)[C@H]12 [Meropenem Trihydrate] | 1.26 | 1.2 | 0.738 | 0.87 | 1.01 | 0.913 |
| CC(C)(O)[C@H]1CC[C@@](C)([C@H]2[C@@H](O)C[C@@]3(C)[C@@H]4C[C@H](O[C@@H]5O[C@H](CO)[C@@H](O)[C@H](O)[C@H]5O)[C@H]5C(C)(C)[C@@H](O[C@@H]6OC[C@@H](O)[C@H](O)[C@H]6O)CC[C@@]56C[C@@]46CC[C@]23C)O1 [Astragaloside A] | 4.07 | 3.46 | 3.2 | 2.61 | 2.19 | 3.11 |
| C=CCNC(N)=S [Allylthiourea] | 1.12 | 0.909 | 0.907 | 0.873 | 0.823 | 1.54 |
| CC(C)(F)C[C@H](N[C@@H](c1ccc(-c2ccc(S(C)(=O)=O)cc2)cc1)C(F)(F)F)C(=O)NC1(C#N)CC1 [Odanacatib (MK-0822)] | 0.533 | 2.1 | 0.7 | 0.656 | 1.37 | 0.985 |
| O=C1CN2Cc3c(ccc(Cl)c3Cl)N=C2N1 [Anagrelide HCl] | 0.871 | 0.869 | 0.905 | 1.18 | 1.01 | 1.53 |
| CNCCc1ccccn1 [Betahistine] | 1.31 | 0.763 | 0.72 | 1.01 | 0.628 | 0.854 |
| NCc1ccc(S(N)(=O)=O)cc1 [Mafenide hydrochloride] | 1.35 | 0.84 | 0.784 | 0.654 | 0.629 | 1.46 |
| CO[C@@]1(NC(=O)C(C(=O)O)c2ccc(O)cc2)C(=O)N2C(C(=O)O)=C(CSc3nnnn3C)CO[C@@H]21 (some centres undefined) [Latamoxef sodium] | 1.53 | 0.777 | 1.09 | 0.907 | 0.797 | 1.39 |
| CO/N=C1\C[C@]2(C[C@@H]3C[C@@H](C/C=C(\C)C[C@@H](C)/C=C/C=C4\CO[C@@H]5[C@H](O)C(C)=C[C@@H](C(=O)O3)[C@]45O)O2)O[C@H](/C(C)=C/C(C)C)[C@H]1C [Moxidectin] | 3.17 | 2.11 | 2.44 | 1.21 | 0.757 | 1.63 |
| NNc1nncc2ccccc12 [Hydralazine HCl] | 1.33 | 1.23 | 0.857 | 1.33 | 0.411 | 0.975 |
| CC1=C(C(=O)Nc2cc3cn[nH]c3cc2F)C(c2ccc(C(F)(F)F)cc2)CC(=O)N1 (centres undefined) | 2.35 | 1.68 | 2.39 | 2.35 | 0.954 | 2.51 |
| CNCC[C@H](Oc1cccc2ccccc12)c1cccs1 [Duloxetine HCl] | 1.15 | 1.43 | 1.55 | 1.48 | 2.34 | 1.46 |
| CCc1nc(C(N)=O)c(Nc2ccc(N3CCC(N4CCN(C)CC4)CC3)c(OC)c2)nc1NC1CCOCC1 [Gilteritinib (ASP2215)] | 2.93 | 3.06 | 3.49 | 3.66 | 3.86 | 2.89 |
| CC(=O)NO [Acetohydroxamic acid] | 1.37 | 1.28 | 0.954 | 1.17 | 0.648 | 0.776 |
| O=C(NCCN1CCOCC1)Nc1nc2ccc(Sc3nnc4ccc(-c5ccc(F)cc5)nn34)cc2s1 | 1.21 | 1.01 | 1.2 | 1.23 | 0.646 | 1.15 |
| CCN(CC)Cc1cc(Nc2ccnc3cc(Cl)ccc23)ccc1O [Amodiaquine] | 2.2 | 2.16 | 1.37 | 3.19 | 2.51 | 2.02 |
| O=C(Nc1ccc([N+](=O)[O-])cc1Cl)c1cc(Cl)ccc1O [Niclosamide] | 2.27 | 2.95 | 2.1 | 3.12 | 0.819 | 2.45 |
| COc1cc(NC(=O)c2ccccn2)ccc1Cl | 1.08 | 0.966 | 0.845 | 1.02 | 0.638 | 1.19 |
| CC1(C)O[C@@H]2[C@@H](CO[C@@]3(COS(N)(=O)=O)OC(C)(C)O[C@@H]23)O1 [Topiramate] | 1.24 | 1.07 | 0.829 | 0.965 | 0.72 | 0.977 |
| CN1C(C(=O)Nc2ccccn2)=C(O)c2sccc2S1(=O)=O [Tenoxicam] | 0.866 | 1.16 | 1.02 | 0.733 | 2.05 | 1.22 |
| CN(CCOc1ccc(CC2SC(=O)NC2=O)cc1)c1ccccn1 (centres undefined) [Rosiglitazone maleate] | 0.964 | 0.896 | 1.89 | 1.31 | 0.95 | 1.34 |

| SMILES | Euclidean distance [1] | Euclidean distance [2] | Euclidean distance [3] | Euclidean distance [4] | Euclidean distance [5] | Euclidean distance [6] |
| --- | --- | --- | --- | --- | --- | --- |
| C[C@H]1O[C@@H](O[C@H]2CC[C@@]3(C)[C@@H](CC[C@]4(C)[C@@H]3C=C[C@]35OC[C@@]6(CCC(C)(C)C[C@H]63)[C@H](O)C[C@]54C)[C@]2(C)CO)[C@H](O)[C@@H](O[C@@H]2O[C@H](CO)[C@@H](O)[C@H](O)[C@H]2O)[C@H]1O [Saikosaponin D] | 2.45 | 2.4 | 5.79 | 1.95 | 4.11 | 2.92 |
| CCCCN(Cc1ccc(C(=O)NO)cc1)C(=O)Nc1ccccc1 [Nexturastat A] | 1.18 | 1.83 | 2.03 | 3.14 | 1.55 | 2.05 |
| NC(=O)NC1NC(=O)NC1=O (centres undefined) [Allantoin] | 0.856 | 0.693 | 1.19 | 0.801 | 3.52 | 1.68 |
| CC(=O)Nc1nc(C)c(-c2ccc(Cl)c(S(=O)(=O)NCCO)c2)s1 | 0.94 | 1.48 | 1.62 | 2.98 | 0.945 | 1.12 |
| CC#CC(=O)N1CC[C@@H](n2c(=O)n(-c3ccc(Oc4ccccc4)cc3)c3c(N)ncnc32)C1 [ONO-4059 (GS-4059) hydrochloride] | 1.09 | 0.871 | 1.8 | 1.99 | 0.863 | 0.627 |
| CC(C)[C@H](N)C(=O)OCCOCn1cnc2c(=O)nc(N)[nH]c21 [Valaciclovir HCl] | 1.18 | 1.31 | 2.3 | 0.774 | 1.28 | 1.37 |
| Nc1nc2ccc(OC(F)(F)F)cc2s1 [Riluzole] | 1.03 | 0.891 | 2.58 | 1.3 | 0.688 | 0.739 |
| COc1cc(OC)cc(N(CCNC(C)C)c2ccc3ncc(-c4cnn(C)c4)nc3c2)c1 | 3.65 | 3.46 | 2.34 | 4.29 | 3.36 | 3.1 |
| O=C(Nc1c(Cl)cncc1Cl)c1ccc(OC(F)F)c(OCC2CC2)c1 [Roflumilast] | 1.07 | 1.27 | 0.92 | 0.952 | 0.815 | 1.12 |
| C[C@]12CC[C@@H]3c4ccc(O)cc4CC[C@H]3[C@@H]1CCC2=O [Estrone] | 0.82 | 0.907 | 0.761 | 1.21 | 0.472 | 0.764 |
| CCCCCCCCCCC[C@@H](C[C@@H]1OC(=O)[C@H]1CCCCCC)OC(=O)[C@H](CC(C)C)NC=O [Orlistat] | 1.47 | 1.11 | 0.901 | 1.42 | 1.12 | 0.935 |
| N#CCNC(=O)c1ccc(-c2ccnc(Nc3ccc(N4CCOCC4)cc3)n2)cc1 [Momelotinib (CYT387)] | 2.83 | 3.71 | 3.36 | 3.49 | 2.74 | 2.48 |
| C=CC(=O)N1CC[C@H](n2nc(C#Cc3cc(OC)cc(OC)c3)c3c(N)ncnc32)C1 | 2.21 | 1.47 | 2.08 | 4.1 | 3.97 | 1.58 |
| O=C(O)Cc1ccccc1Nc1c(Cl)cccc1Cl [Diclofenac acid] | 0.971 | 0.349 | 2.62 | 0.749 | 0.668 | 0.711 |
| O=C1Nc2ccc(Cl)cc2[C@@](C#CC2CC2)(C(F)(F)F)O1 [Efavirenz] | 1.21 | 1.3 | 2.23 | 1.28 | 0.747 | 1.1 |
| CCOC(=O)C1=C(N)Oc2ccc(Br)cc2C1C(C#N)C(=O)OCC (centres undefined) | 0.871 | 1.18 | 1.12 | 1.03 | 1.03 | 0.791 |
| N[C@H](Cc1ccccc1)C(=O)O [D-Phenylalanine] | 1.65 | 1.05 | 0.814 | 0.864 | 0.733 | 0.852 |
| O=C(/C=C\n1cnc(-c2cc(C(F)(F)F)cc(C(F)(F)F)c2)n1)NNc1cnccn1 | 2.36 | 3.91 | 2.72 | 3.85 | 2.34 | 3.83 |
| C[N+](C)(C)CC(=O)O [Betaine] | 1.1 | 0.84 | 0.542 | 0.947 | 1.41 | 0.81 |
| NC(CO)C(=O)NNCc1ccc(O)c(O)c1O (centres undefined) [Benserazide HCl] | 1.18 | 0.748 | 0.938 | 0.967 | 0.666 | 1.39 |
| Nc1nc2[nH]cc(CCc3ccc(C(=O)N[C@@H](CCC(=O)O)C(=O)O)cc3)c2c(=O)[nH]1 [Pemetrexed Disodium Hydrate] | 2.12 | 2.97 | 1.28 | 0.937 | 2.46 | 2.8 |
| CN1CCC(=C2c3ccccc3C=Cc3ccccc32)CC1 [Cyproheptadine HCl] | 1.25 | 0.786 | 1.84 | 2.04 | 2.64 | 1.39 |
